FBPA coupling cs: coupling enzyme interference in Giardia aldolase counter-screen | coupling enzyme system counterscreen, AmpLite Red fluorescence | activity change, negative = inhibition, % at 58.2 µM, hits read low | 290,000 compounds, 0.67% hits | AID 2472; in the data active = activity change below about -30%
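Fluorescence at 525 nm excitation and 598 nm emission measured inhibition of the coupled detection system without aldolase. Compounds (at 57.5 uM final) were preincubated 10 min at room temperature with coupling enzyme reagent before a 20 min substrate/AmpLite Red step.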
GALK inhibitor: galactokinase (human) inhibition; P51570; Purified GALK, Kinase-Glo residual ATP luminescence; Potency, µM (doses to about 57.5 µM), for the others: top-dose activity change, negative = inhibition, hits mostly inhibitors; 270,000 compounds, 0.007% hits; also: potency is read from the fitted curve at half-maximal effect
Target sequence (P51570 whole entry, looked up): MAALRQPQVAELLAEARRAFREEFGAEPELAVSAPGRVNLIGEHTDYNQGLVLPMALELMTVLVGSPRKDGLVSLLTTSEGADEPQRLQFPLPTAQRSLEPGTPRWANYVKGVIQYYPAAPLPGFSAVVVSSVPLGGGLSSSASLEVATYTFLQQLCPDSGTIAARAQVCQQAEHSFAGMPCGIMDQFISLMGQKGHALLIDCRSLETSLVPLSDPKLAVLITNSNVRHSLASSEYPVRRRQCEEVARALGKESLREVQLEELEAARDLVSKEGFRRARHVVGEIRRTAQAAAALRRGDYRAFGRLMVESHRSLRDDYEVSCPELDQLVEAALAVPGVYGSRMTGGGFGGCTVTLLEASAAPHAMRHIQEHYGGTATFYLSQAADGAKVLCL
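Compounds were pin-transferred into ATP buffer (35 uM final), then GALK plus galactose (5 nM, 100 uM final) was added. After 1 h at room temperature, Kinase-Glo Plus was added and luminescence read after 10 min.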
TrxR1 substrate: substrates of rat thioredoxin reductase 1; AID 588456; 390,000 compounds, 0.01% hits; purified TrxR1 substrate turnover, NADPH consumption readout; Potency, µM (top dose mostly 114 µM), without a hit: at the highest dose activity change, negative = substrate turnover; O89049; also: potency is read from the fitted curve at half-maximal effect; nearly all actives have a fitted effect of over 50% in size
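Rat TrxR1, dispensed at 90 nM, was prereduced with 400 uM NADPH (final) for 5 min at ~22 deg C, then incubated with compound 15 min before 400 uM selenite. A first-read NADPH fluorescence drop versus no-compound background flagged substrates.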
rTrxR1 inhibitor: blocks rat thioredoxin reductase 1 | O89049 | recombinant rTrxR1, NADPH fluorescence consumption, selenite substrate | Potency, µM (series often up to 114 µM), inactives show at the top dose activity change, negative = inhibition, usual class: inhibitors | 390,000 compounds, 1% hits; also: potency is read from the fitted curve at half-maximal effect; nearly all actives have a fitted effect of over 65% in size
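Rat TrxR1 (90 nM in the dispensed reagent) was pre-reduced with 400 uM NADPH for 5 min at room temperature, then incubated with compound for 15 min. After 400 uM selenite was added, NADPH fluorescence (Ex 340/Em 450 nm) was followed for 8 min.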
RORgamma inh: blocks mouse ROR gamma transcriptional activity | Drosophila S2 Gal4-RORgamma UAS-luciferase reporter, 20 h | 310,000 compounds, 5.4% hits | Potency, µM (top dose mostly 53.6 µM), for inactives: top-dose activity change, negative = inhibition, most hits filed as inhibitors | P51450; also: potency is read from the fitted curve at half-maximal effect; nearly all actives have a fitted effect of over 60% in size
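Luciferase reporter read in Schneider cells carrying Gal4-RORγ (mouse) and UAS-Photinus luciferase; cells given compound 1 h before 700 uM copper sulfate induction, then incubated 20 h at ambient temperature.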
Gal4-VP16 FLuc: Gal4-VP16 reporter inhibition counter-screen; 310,000 compounds, 3.5% hits; Potency, µM (series often up to 53.6 µM), inactives show at the top dose activity, negative = inhibition, actives largely listed as inhibitors; Drosophila S2 Gal4-VP16 UAS-luciferase, luminescence, 20 h; AID 2546;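 also: Gal4-VP16 expression switched on by copper sulfate through the metallothionein promoter; potency is read from the fitted curve at half-maximal effect; nearly all actives have a fitted effect of over 50% in size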
An asterisk follows results filed as active; ? = inconclusive; . = not tested or not shown; [ ] = remark or other dose. In the library only some 5.9% were active in any assay of this set; here they are far more common. Unless noted, calls follow the shape of the dose curve; as a rule, active = well fitted curve in the direction sought with a large enough effect; inconclusive = small, poorly fitted or top-dose-only effect, or another doubt; inactive = no such curve, though single readings can be large; an effect the other way counts as inactive or inconclusive. % is scaled to controls: 0 for no effect and ±100 for the full control effect.

SMILES | FBPA coupling cs | GALK inhibitor | TrxR1 substrate | rTrxR1 inhibitor | RORgamma inh | Gal4-VP16 FLuc
C=CCc1cccc(/C=N/NC(=O)CNc2ccccc2OC)c1O | 0 | 7% | -11% | -7% | 1.3µM* | -2%
O=C(Nc1nnc(C2=COCCO2)o1)c1cccc(C(F)(F)F)c1 | . | 4% | -2% | 4% | 0.56µM* | 0.32µM*
Cn1c(SCC(=O)N2CCCC2=O)nc2ccccc21 | 0 | -1% | -1% | 9% | -10% | -11%
CC(=O)Cc1nsc(NC(=O)C2Cc3ccccc3C(=O)O2)n1 (stereo unspecified) | 2 | 2% | 10% | -20%[57.1 µM] | -2% | 2%
C=CCOc1ccc(CNc2ccc3[nH]c(=O)[nH]c3c2)cc1OCC | 3 | 10% | 8% | 11%[57.1 µM] | 37% | 3%
Cc1cc(NC(=O)CSc2nc(C(C)(C)C)nc3ccccc23)no1 | 0 | 0% | -3% | 5% | -7% | 2%
COc1cc(Cl)ccc1OCc1cc(C(=O)NCC(C)c2ccccc2)no1 (stereo unspecified) | 2 | 0% | 7% | 34% | 15% | ?
O=C(CN1c2ccccc2Sc2ccccc21)NNC(=O)Nc1ccc(Cl)c(Cl)c1 | 0 | 2% | 6% | 12% | 15% | 2%
CCOc1ccc(C(C)NC(=O)C2CCCC2)cc1 (stereo unspecified) | 0 | 1% | 3% | 17% | -3% | 1%
COc1ccccc1/C=C/C(=O)NCC(=O)N/N=C/c1ccccc1 | 1 | 4% | 11% | 15% | 6% | 9%
COc1ccc(NC(=O)CN(c2ccc(C)cc2)S(=O)(=O)c2c(C)nn(C)c2C)cc1 | -2 | 3% | 2% | 19% | 14% | -5%
Clc1ccc(Nc2c3c(nc4ncnn24)CCC3)cc1 | 5 | 3% | 1% | 14% | ? | -17%
CNC(=S)/N=C(\Nc1ccc(C)cc1)c1ccccc1 | 3 | 7% | 2%[57.1 µM] | 9%[57.1 µM] | 2.5µM* | 16µM*
COc1ccc(C2=NN(C(=O)CSc3nc4ccccc4s3)C(c3ccc(OC)cc3)C2)cc1 (stereo unspecified) | -1 | 0% | -7%[57.1 µM] | -17% | ? | 7.1µM*
CCN(CC)C(=S)SCC(=O)Nc1nc(-c2ccccc2)c(-c2ccccc2)o1 | 2 | 0% | -8% | -2% | 4.5µM* | 8.9µM*
COc1ccc(Cl)cc1NC(=O)C/C(C)=N/NC(=O)c1ccccc1Cl | 0 | 2% | 1% | 10% | 20%[1.91 µM] | 13µM*
COc1ccc(N(CC(=O)Nc2ccc(C)c(C)c2)S(=O)(=O)c2c(C)n[nH]c2C)cc1 | 0 | -2% | -4% | 10% | 26% | 1%
COc1cc(NC(=O)CSc2ncnc3c2cnn3Cc2ccccc2)cc(OC)c1 | 2 | 0% | -3% | 6% | 1% | 6%
Cc1ccccc1OCc1nc2ccccc2c(=O)n1/N=C/c1c[nH]c2ccccc12 | -5 | 0% | 9%[57.1 µM] | 24%[57.1 µM] | ? | -19%
O=C(NCc1cc([N+](=O)[O-])ccc1O)c1cccc(NS(=O)(=O)c2ccccc2)c1 | . | 5% | -6% | -3% | 11µM* | 13µM*
CCCCn1c(-c2csc3c2CCC(C)C3)n[nH]c1=S (stereo unspecified) | 6 | 2% | -12% | -20% | 0.79µM* | 2.5µM*
COC(=O)c1ccccc1NC(=O)CN1CCC(n2nnc3cc(C(F)(F)F)ccc32)CC1 | -2 | -1% | 1% | ? | -14% | -3%
CCOc1cccc(C(=O)NC(=S)Nc2cccc(C)c2)c1 | 2 | 0% | -6% | 5µM* | 2.5µM* | 10µM*
O=C(Oc1ccccc1Cl)c1ccccc1 | . | . | -4% | -1% | . | .
Cc1ccc(C)c(Nc2cc(C(=O)NC3CCCCC3)c3ccccc3n2)c1 | . | . | 5% | 24% | . | .
C/C(=N/Nc1nc(-c2ccccc2F)nc2ccccc12)c1ccccc1O | 0 | 0% | -1% | 2% | 3.2µM* | 7.9µM*
C[C@@H]1CCC(=O)N(CC[C@H](N=[N+]=[N-])c2ccccc2)CC1 | 0 | . | 11% | 26% | 9% | 4%
O=C1Nc2ccccc2N(O)N1c1cc(-c2cccc(Cl)c2)no1 | 9 | -9% | -3% | 4% | 1% | 8%
